Data as given in PubChem BioAssay (NCI).
Where “and” joins values, the source holds several entries; their conditions need not be identical. Equal entries are not always repeated. The panel holds about 83,000 compounds, 20% with a hit somewhere; the sample as a whole holds those more often.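 Method: cells in 96-well plates; compound added at one concentration; 48 h incubation; percent growth measured; values under 10 scored active.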 Calls of active or inactive are those of the source.

Each molecule was assayed on SK-OV-3 ovarian (assay: NCI-60 one-dose screen, 48 h (100 = growth as untreated, 0 = no growth, -100 = all killed)). Details: 10 µM unless noted.

| SMILES | growth |
| --- | --- |
| CN=C(N)N/N=C(\C)c1ccc2c(c1)Cc1cc(/C(C)=N/NC(N)=NC)ccc1-2 | -80.8% (active) |
| COC(=O)Nc1nc2ccc(C(=O)c3ccccc3)cc2[nH]1 | 22.8% (inactive) and 28.9% (inactive) and 32.6% (inactive) |
| O=C(Nc1cccc(Br)c1)Oc1ccc(Cl)c2cccnc12 | 95.6% [100 µM] (inactive) |
| O=C(CC1(O)C(=O)Nc2c(Cl)ccc(Cl)c21)c1ccc(Cl)cc1Cl (stereo not given) | 84.9% (inactive) |
| C[N+](C)=c1ccc2nc3c(cc(NCCCNc4cc5oc6cc(=[N+](C)C)ccc-6nc5c5ccccc45)c4ccccc43)oc-2c1 | 90.1% (inactive) |
| COc1cc(NS(C)(=O)=O)ccc1Nc1c2ccccc2nc2ccccc12 | 32.5% [2.5 µM] (inactive) |
| NC(=O)/C=C/C(=O)c1c(Cl)cccc1Cl | 59% (inactive) |
| C[n+]1c(/C=C/c2ccc([N+](=O)[O-])cc2)ccc2ccccc21 | 109% (inactive) |
| NC(N)=N/N=C/c1ccc([N+](=O)[O-])o1 | 116% (inactive) |
| S=C(NCCNC(=S)[S][Sn]([c]1ccccc1)([c]1ccccc1)[c]1ccccc1)[S][Sn]([c]1ccccc1)([c]1ccccc1)[c]1ccccc1 | -100% (active) |
| CCC(CCCN(CC)CCc1ccccc1)OC(=O)c1cc(OC)c(OC)c(OC)c1 (stereo not given) | 83.5% (inactive) |
| COc1ccccc1OC(=O)Oc1ccccc1OC | 112% (inactive) |
| CCN(CC)CCOc1ccc(-c2nc3cc(Cl)ccc3s2)cc1 | 59.9% (inactive) |
| O=[N+]([O-])c1ccc(N=Nc2ccc(O)cc2O)cc1 | 87% (inactive) |
| Cc1cc(N)c2ccccc2[n+]1CCCCCCCCCC[n+]1c(C)cc(N)c2ccccc21 | 9.8% (active) and -29.2% (active) |
| CN(C)C(=O)SC1=C(c2c(Cl)cccc2Cl)C(=O)c2ccccc21 | 110% (inactive) |

The molecules below were run on IGROV1 ovarian in the same assay as above. Details: 10 µM unless noted.

| SMILES | growth |
| --- | --- |
| CC(=O)ON=C1C=CC(=C(C#N)c2ccccc2)C=C1 | 2.9% (active) |
| O=C1C=CC(=O)N1C1c2ccccc2-c2ccccc21 | 99.4% (inactive) |
| COC(=O)c1nc(=S)[nH]c(C(=O)OC)c1C(=O)c1ccc2ccccc2c1 | 98.5% (inactive) |
| O=C(Nc1ccccc1)Oc1c(Cl)c(Cl)c(Cl)c(Cl)c1Cl | 95.2% (inactive) and 96.3% (inactive) |
| O=C1N[C@H]2[C@H](CS[C@H]2CCCCC(=O)N(CCP(c2ccccc2)c2ccccc2)CCP(c2ccccc2)c2ccccc2)N1 | -47.4% (active) |
| CCCCCCCCCCCCCCNCc1ccccc1 | 97.7% (inactive) |
| CC(C)(C)CC(C)(C)c1ccc(OCCSC(=N)N)cc1 | 77.1% (inactive) |
| CNC(=O)N/N=C/c1ccc([N+](=O)[O-])o1 | 98.1% (inactive) |
| O=Nc1ccccc1N=O | 91.1% (inactive) |
| O=C(/C=C\c1ccccc1)N1c2ccccc2CC1c1c[nH]c2ccccc12 (stereo not given) | 47.3% (inactive) |
| CN=C(N)N/N=C(\C)c1ccc2c(c1)Cc1cc(/C(C)=N/NC(N)=NC)ccc1-2 | 26.5% (inactive) |
| COC(=O)Nc1nc2ccc(C(=O)c3ccccc3)cc2[nH]1 | 43.2% (inactive) and 13.7% (inactive) and -39.8% (active) |
| O=C(Nc1cccc(Br)c1)Oc1ccc(Cl)c2cccnc12 | 13.6% [100 µM] (inactive) |
| O=C(CC1(O)C(=O)Nc2c(Cl)ccc(Cl)c21)c1ccc(Cl)cc1Cl (stereo not given) | 97.6% (inactive) |
| C[N+](C)=c1ccc2nc3c(cc(NCCCNc4cc5oc6cc(=[N+](C)C)ccc-6nc5c5ccccc45)c4ccccc43)oc-2c1 | 19.1% (inactive) |
| COc1cc(NS(C)(=O)=O)ccc1Nc1c2ccccc2nc2ccccc12 | 48.6% [2.5 µM] (inactive) |
| NC(=O)/C=C/C(=O)c1c(Cl)cccc1Cl | -57.5% (active) |
| C[n+]1c(/C=C/c2ccc([N+](=O)[O-])cc2)ccc2ccccc21 | 104% (inactive) |
| NC(N)=N/N=C/c1ccc([N+](=O)[O-])o1 | 98% (inactive) |
| S=C(NCCNC(=S)[S][Sn]([c]1ccccc1)([c]1ccccc1)[c]1ccccc1)[S][Sn]([c]1ccccc1)([c]1ccccc1)[c]1ccccc1 | -84.8% (active) |
| CCC(CCCN(CC)CCc1ccccc1)OC(=O)c1cc(OC)c(OC)c(OC)c1 (stereo not given) | 78.1% (inactive) |
| COc1ccccc1OC(=O)Oc1ccccc1OC | 105% (inactive) and 97.2% (inactive) |
| Cc1cc(N)c2ccccc2[n+]1CCCCCCCCCC[n+]1c(C)cc(N)c2ccccc21 | 4.94% (active) and -18.4% (active) |
| CN(C)C(=O)SC1=C(c2c(Cl)cccc2Cl)C(=O)c2ccccc21 | 119% (inactive) |

The molecules below were run on OVCAR-3 ovarian in the same assay as above. Details: 10 µM.

| SMILES | growth |
| --- | --- |
| O=C(Nc1cccc(Br)c1)Oc1cccc2cccnc12 | 119% (inactive) |
| O=C(O)c1c(Cl)c(Cl)c(Cl)c(Cl)c1-c1c2cc(I)c(=O)c(I)c-2oc2c(I)c(O)c(I)cc12 | 97.1% (inactive) and 72% (inactive) and 111% (inactive) |
| CN(C)C(=O)c1ccc(SC(=S)NCc2ccccc2)cc1 | 121% (inactive) |
| COc1ccc(-c2cscc2N)cc1 | 112% (inactive) |
| O=C(Nc1c(Cl)cccc1Cl)Oc1cccc2cccnc12 | 14% (inactive) |
